Data from PubChem BioAssay AID1159580 (chemical genetic matrix, 2015).
The campaign covered roughly 5,500 compounds. About 2,000 (36%) were called active. About 18% were inconclusive and are not listed. Rule as the data show it: active = normalized growth mostly below about 0.91 (no sharp cut-off); inconclusive = no clear call, values can overlap the other calls; inactive = mostly above about 0.92. The list shows a part of the results.

Experiment: chemical genetic growth profiling, strain panel (AID 1159580);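 also: tested at 20 µM; growth read once vehicle control cultures reached saturation at 30 °C; 1 = growth at the plate median or of vehicle wells; lower values mean less growth of the strain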
Conditions: growth OD

Measured: normalized growth

CC(N)CCCC(C)(C)O (centres undefined)
inactive: S. cerevisiae deletion strains, locus YJR066W, strain TOR1, active compounds read low 1.01 | S. cerevisiae deletion strains, locus YKL009W, strain mrt4, active compounds read low 0.985 | S. cerevisiae deletion strains, locus YKL068W, active compounds read low 0.995 | S. cerevisiae deletion strains, locus YKL085W, strain MDH1 (second series), active compounds read low 0.995 | S. cerevisiae deletion strains, locus YKL085W, strain MDH1, active compounds read low 0.995 | S. cerevisiae deletion strains, locus YKL160W, strain elf1, active compounds read low 0.991 | S. cerevisiae deletion strains, locus YKL190W, strain CNB1, active compounds read low 0.995 | S. cerevisiae deletion strains, locus YKR001C, strain vps1, active compounds read low 0.99 | S. cerevisiae deletion strains, locus YKR026C, strain gcn3, active compounds read low 0.956 | S. cerevisiae deletion strains, locus YKR091W, strain srl3, active compounds read low 0.977 | S. cerevisiae deletion strains, locus YLL001W, strain dnm1, active compounds read low 0.974 | S. cerevisiae deletion strains, locus YLL026W, active compounds read low 0.979 | S. cerevisiae deletion strains, locus YLL041C, strain sdh2, active compounds read low 0.968 | S. cerevisiae deletion strains, locus YLR027C, strain aat2, active compounds read low 0.99 | S. cerevisiae deletion strains, locus YLR039C, strain RIC1, active compounds read low 1.01 | S. cerevisiae deletion strains, locus YLR058C, strain SHM2, active compounds read low 1.01 | S. cerevisiae deletion strains, locus YLR102C, strain apc9, active compounds read low 1.01 | S. cerevisiae deletion strains, locus YLR113W, strain HOG1, active compounds read low 0.988 | S. cerevisiae deletion strains, locus YLR221C, strain rsa3, active compounds read low 0.982 | S. cerevisiae deletion strains, locus YLR258W, strain gsy2, active compounds read low 0.982 | S. cerevisiae deletion strains, locus YLR262C, strain YPT6 (second series), active compounds read low 0.995 | S. cerevisiae deletion strains, locus YLR262C, strain YPT6, active compounds read low 1.03 | S. cerevisiae deletion strains, locus YLR268W, strain sec22, active compounds read low 0.999 | S. cerevisiae deletion strains, locus YLR320W, strain mms22, active compounds read low 1.01 | S. cerevisiae deletion strains, locus YLR330W, strain CHS5, active compounds read low 1.01 | S. cerevisiae deletion strains, locus YLR342W, strain FKS1 (second series), active compounds read low 1.04 | S. cerevisiae deletion strains, locus YLR342W, strain FKS1, active compounds read low 0.982 | S. cerevisiae deletion strains, locus YLR357W, strain rsc2, active compounds read low 0.981 | S. cerevisiae deletion strains, locus YLR370C, strain arc18, active compounds read low 0.988 | S. cerevisiae deletion strains, locus YLR371W, strain rom2, active compounds read low 0.991 | S. cerevisiae deletion strains, locus YLR384C, strain iki3, active compounds read low 0.985 | S. cerevisiae deletion strains, locus YLR418C, strain cdc73, active compounds read low 1.05 | S. cerevisiae deletion strains, locus YML016C, strain PPZ1, active compounds read low 1 | S. cerevisiae deletion strains, locus YML032C, strain rad52, active compounds read low 0.986 | S. cerevisiae deletion strains, locus YML120C, strain ndi1, active compounds read low 0.981 | S. cerevisiae deletion strains, locus YML124C, strain tub3, active compounds read low 1.01 | S. cerevisiae deletion strains, locus YMR058W, strain fet3, active compounds read low 0.974 | S. cerevisiae deletion strains, locus YMR078C, strain ctf18, active compounds read low 1.01 | S. cerevisiae deletion strains, locus YMR125W, strain sto1, active compounds read low 0.957 | S. cerevisiae deletion strains, locus YMR129W, active compounds read low 0.978 | S. cerevisiae deletion strains, locus YMR205C, strain PFK2, active compounds read low 1.01 | S. cerevisiae deletion strains, locus YMR223W, strain ubp8, active compounds read low 1.02 | S. cerevisiae deletion strains, locus YMR231W, strain pep5, active compounds read low 0.983 | S. cerevisiae deletion strains, locus YMR263W, strain SAP30, active compounds read low 0.984 | S. cerevisiae deletion strains, locus YMR307W, strain GAS1, active compounds read low 1.06 | S. cerevisiae deletion strains, locus YNL067W, strain RPL9B, active compounds read low 0.973 | S. cerevisiae deletion strains, locus YNL071W, strain lat1, active compounds read low 0.987 | S. cerevisiae deletion strains, locus YNL183C, strain NPR1, active compounds read low 1.03 | S. cerevisiae deletion strains, locus YNL209W, strain ssb2, active compounds read low 0.976 | S. cerevisiae deletion strains, locus YNL233W, strain BNI4, active compounds read low 0.97 | S. cerevisiae deletion strains, locus YNL248C, strain rpa49, active compounds read low 0.965 | S. cerevisiae deletion strains, locus YNL250W, strain rad50, active compounds read low 0.996 | S. cerevisiae deletion strains, locus YNL271C, strain bni1, active compounds read low 1.01 | S. cerevisiae deletion strains, locus YNL298W, strain CLA4, active compounds read low 0.999 | S. cerevisiae deletion strains, locus YNL307C, strain MCK1, active compounds read low 1.01 | S. cerevisiae deletion strains, locus YNL322C, strain KRE1 (second series), active compounds read low 0.972 | S. cerevisiae deletion strains, locus YNR049C, strain mso1, active compounds read low 0.965 | S. cerevisiae deletion strains, locus YNR052C, strain pop2, active compounds read low 1 | S. cerevisiae deletion strains, locus YOL006C, strain TOP1, active compounds read low 0.947 | S. cerevisiae deletion strains, locus YOL012C, strain htz1 0.693 | S. cerevisiae deletion strains, locus YOL147C, strain pex11, active compounds read low 1 | S. cerevisiae deletion strains, locus YOR001W, strain rrp6, active compounds read low 0.961 | S. cerevisiae deletion strains, locus YOR061W, strain CKA2, active compounds read low 1 | S. cerevisiae deletion strains, locus YOR069W, strain VPS5, active compounds read low 1.01 | S. cerevisiae deletion strains, locus YOR070C, strain gyp1, active compounds read low 0.992 | S. cerevisiae deletion strains, locus YOR080W, strain dia2, active compounds read low 0.98 | S. cerevisiae deletion strains, locus YOR083W, strain WHI5, active compounds read low 0.979 | S. cerevisiae deletion strains, locus YOR106W, strain vam3, active compounds read low 0.978 | S. cerevisiae deletion strains, locus YOR136W, strain idh2, active compounds read low 0.991 | S. cerevisiae deletion strains, locus YOR144C, strain elg1, active compounds read low 0.995 | S. cerevisiae deletion strains, locus YOR184W, strain ser1, active compounds read low 0.999 | S. cerevisiae deletion strains, locus YOR231W, strain MKK1, active compounds read low 1.03 | S. cerevisiae deletion strains, locus YOR265W, strain rbl2, active compounds read low 0.982 | S. cerevisiae deletion strains, locus YOR270C, strain vph1, active compounds read low 0.989 | S. cerevisiae deletion strains, locus YOR290C, strain snf2, active compounds read low 0.94 | S. cerevisiae deletion strains, locus YOR316C, strain cot1, active compounds read low 1 | S. cerevisiae deletion strains, locus YPL051W, strain arl3, active compounds read low 0.979 | S. cerevisiae deletion strains, locus YPL055C, strain LGE1, active compounds read low 0.915 | S. cerevisiae deletion strains, locus YPL078C, strain atp4, active compounds read low 0.975 | S. cerevisiae deletion strains, locus YPL106C, strain sse1, active compounds read low 0.951 | S. cerevisiae deletion strains, locus YPL240C, strain hsp82, active compounds read low 0.966 | S. cerevisiae deletion strains, locus YPL241C, strain CIN2, active compounds read low 1 | S. cerevisiae deletion strains, locus YPL256C, strain CLN2, active compounds read low 1.1 | S. cerevisiae deletion strains, locus YPR119W, strain clb2, active compounds read low 0.997 | S. cerevisiae deletion strains, locus YPR141C, strain kar3, active compounds read low 1 | S. cerevisiae deletion strains, locus YPR163C, strain tif3, active compounds read low 1 | S. cerevisiae deletion strains, locus YPR167C, strain met16, active compounds read low 1.01 | S. cerevisiae deletion strains, strain wtn01, active compounds read low 1 | S. cerevisiae strains, strain wild type, active compounds read low 1
